Assay outcomes: PubChem BioAssay, several laboratories
SENP7 block = blocks the human protease SENP7 | Q9BQF6 | recombinant SENP7, Z-RLRGG-aminoluciferin luminescence, 40 min | inhibition, % at 5 µM | 330,000 compounds, 1.5% hits | AID 434973;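 active = inhibition above about 50% at the single test dose, limit read from the data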;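 note: plate controls were DMSO with enzyme for no effect and no enzyme buffer wells for full effect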
SENP8 block-1 = SENP8 (human) protease inhibition | Q96LD8 | recombinant SENP8, Nedd8 substrate fluorescence | inhibition, % at 20 µM | 360,000 compounds, 0.64% hits | AID 602440; in the data active = inhibition mostly above about 40%, no sharp cut-off; inactive = mostly below about 27%
LGR2 antag = Drosophila LGR2 receptor signaling inhibition; HEK293 LGR2, CRE-luciferase, bursicon-stimulated, 4 h; inhibition, % at 9.99 µM; 380,000 compounds, 0.35% hits; AID 720647;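 active = drop in luminescence signal, shown as inhibition above about 50% in the replicate tests, limit read from the data, passing the limit was not always enough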;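 note: agonist challenge used bursicon conditioned medium at about half maximal strength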
SENP6 block = blocks the human protease SENP6. Recombinant SENP6 catalytic domain, aminoluciferin luminescence. inhibition, % at 10 µM. 330,000 compounds, 1.8% hits. AID 2599;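 active = inhibition above about 50% at the single tested dose, limit read from the data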;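 note: plate controls were DMSO wells with enzyme for no effect and DMSO wells lacking enzyme for full effect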
Target sequence (Q9GZR1 628-1112 limits assumed): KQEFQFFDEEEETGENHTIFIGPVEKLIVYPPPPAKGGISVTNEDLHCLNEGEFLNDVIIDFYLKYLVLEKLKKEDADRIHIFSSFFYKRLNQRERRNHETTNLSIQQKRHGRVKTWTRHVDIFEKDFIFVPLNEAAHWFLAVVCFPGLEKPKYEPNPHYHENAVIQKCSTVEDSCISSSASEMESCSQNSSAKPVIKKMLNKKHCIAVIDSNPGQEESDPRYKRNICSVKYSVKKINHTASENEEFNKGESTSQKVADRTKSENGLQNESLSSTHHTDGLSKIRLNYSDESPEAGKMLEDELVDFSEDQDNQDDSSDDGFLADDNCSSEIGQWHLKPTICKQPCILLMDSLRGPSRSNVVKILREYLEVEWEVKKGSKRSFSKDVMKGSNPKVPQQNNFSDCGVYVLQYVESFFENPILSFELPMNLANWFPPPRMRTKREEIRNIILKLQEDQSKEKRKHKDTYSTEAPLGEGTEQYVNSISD
SENP8 block-2 = blocks the human protease SENP8. purified SENP8, Z-RLRGG-aminoluciferin cleavage, luminescence. 330,000 compounds, 1.2% hits. inhibition, % at 10 µM. AID 2540. Q96LD8; in the data active = inhibition above about 50%
HSP90 inh = HSP90 refolding inhibition in rabbit reticulocyte lysate; luciferase refolding luminescence, 3 h; inhibition, % at 5.6 µM; 290,000 compounds, 0.91% hits; AID 1789;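 active = inhibition above the screen-wide mean plus 3 SD, computed separately per campaign, cut at about 16% in these data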;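 note: 0% = DMSO wells and 100% = 60 µM geldanamycin wells; inhibitors lower the luminescence because luciferase stays unfolded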
SENP8 conf = human SENP8 inhibition, confirmed. shares compounds with SENP7 block. Recombinant SENP8, Z-RLRGG-aminoluciferin luminescence, 60 min. inhibition, % at 12.5 µM. 6,200 compounds, 40% hits. AID 488912;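 active = mean inhibition across replicates above about 50%, limit read from the data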
SENP6 confirm = human SENP6 inhibition, confirmed. shares compounds with SENP7 block. 6,200 compounds, 58% hits. inhibition, % at 12.5 µM. recombinant SENP6, Z-RLRGG-aminoluciferin luminescence
SENP7 confirm = human SENP7 inhibition, confirmed; 6,200 compounds, 69% hits; AID 488917; shares compounds with SENP7 block; recombinant SENP7, Z-RLRGG-aminoluciferin luminescence, 40 min; inhibition, % at 12.5 µM
Casp3 select = inhibits human caspase-3 in SENP selectivity test; shares compounds with SENP7 block; purified caspase-3, Z-DEVD-aminoluciferin luminescence, 60 min; inhibition, % at 12.5 µM; 6,200 compounds, 60% hits; AID 488918;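 active = mean inhibition above about 50%, limit read from the data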;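 note: plate controls were enzyme with DMSO for no effect and wells without caspase-3 for full effect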
Target sequence (P42574 28-227 limits assumed): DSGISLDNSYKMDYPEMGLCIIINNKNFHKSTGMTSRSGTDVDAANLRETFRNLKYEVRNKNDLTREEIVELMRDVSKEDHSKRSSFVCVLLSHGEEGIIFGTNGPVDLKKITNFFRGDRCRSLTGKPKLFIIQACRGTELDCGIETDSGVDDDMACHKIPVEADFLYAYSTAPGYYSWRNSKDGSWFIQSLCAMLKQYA
Luc interf = luminescence interference (SENP counter-screen) | shares compounds with SENP7 block | Pre-incubated SENP8/Z-RLRGG-aminoluciferin, luciferase luminescence interference | inhibition, % at 12.5 µM | 6,200 compounds, 39% hits;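 active = mean inhibition above about 50% when retested at one dose, limit read from the data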;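 note: plate controls were DMSO wells with completed reaction for no effect and substrate without enzyme for full effect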
Numbers without * were called inactive; i = inactive; . = not tested or not shown. Most compounds without a hit are left out; they make up all but 2.3% or so of the library.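 Rule for the calls, unless noted: active = mean inhibition above about 50% in the one-dose retest (limit read from the data); inactive = the rest.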

SMILES	SENP7 block	SENP8 block-1	LGR2 antag	SENP6 block	SENP8 block-2	HSP90 inh	SENP8 conf	SENP6 confirm	SENP7 confirm	Casp3 select	Luc interf
O=C(Nc1nnc(C(F)(F)F)s1)c1cccnc1	48.5	-3.7	.	55.4*	19.9	-2.1	54.3*	53.8*	87.9*	84.6*	66.0*
O=C1c2ccccc2C(=O)C12OC2c1cccc2ccccc12 (stereo not drawn)	-0.1	92.6*	.	86.5*	53.4*	4.1	71.6*	88.0*	77.8*	3.0	9.5
Cc1cc(NC2CCCC2)n2nc(C)c(-c3ccccc3)c2n1	0.5	-275.5	-40.4	-5.2	3.9	0.1	.	.	.	.	.
Cc1ccccc1-c1noc(-c2ccccc2F)n1	95.8*	19.1	-47.1	83.7*	89.7*	-0.6	78.5*	77.5*	94.1*	81.2*	61.2*
CC(=O)c1ccc(NC(=O)CSc2nnc(NC(=O)c3ccco3)s2)cc1	46.7	-23.4	.	55.4*	54.8*	-4.2	8.6	10.4	14.8	13.4	6.9
N#C/C(=N\Nc1cccc([N+](=O)[O-])c1)C(=O)c1ccc(Br)cc1	0.4	6.6	43.6	71.5*	60.3*	-5.9	-0.1	65.6*	44.8	3.7	59.1*
Cc1ccc(-n2ncc3c(=O)n(CC(N)=O)cnc32)cc1C	-6.6	-1.4	-4.1	-1.7	-8.7	-1.3	.	.	.	.	.
Oc1[nH]c2ccccc2c1N=Nc1nncc2ccccc12	73.8*	-35.3	-50.3	72.2*	41.8	-2.8	49.2	48.4	72.1*	76.4*	58.3*
Cc1cc(Oc2ccc(-c3nnc(-c4ccccc4)o3)cc2[N+](=O)[O-])ccc1Cl	-2.2	21.2	-16.6	-4.4	-3.8	1.9	.	.	.	.	.
COc1cccc(-c2noc(-c3ccc4c(c3)OCO4)n2)c1	100.5*	-10.0	36.3	91.6*	89.3*	-4.2	90.3*	88.3*	95.1*	92.4*	13.8
COc1ccc(/C=C(\C#N)C(=O)OCC(=O)Nc2ccc(-c3nc4ccc(C)cc4s3)cc2)cc1	53.2*	-424.8	27.0	-1.4	16.1	1.5	23.6	20.0	44.7	25.8	54.2*
CC(=O)c1sc(Nc2nc3ccc(F)cc3s2)nc1C	30.2	-307.1	.	80.9*	53.2*	2.2	11.5	71.5*	90.4*	47.5	13.2
Cc1[nH][nH]c(=O)c1C(c1cc([N+](=O)[O-])ccc1O)c1c(C)[nH][nH]c1=O	.	25.2	-1.9	.	.	5.5	.	.	.	.	.
Nc1c(N2CCCC2)cc(Cl)c2nonc12	49.5	13.4	.	91.4*	83.4*	5.7	45.8	85.6*	74.5*	10.6	1.7
COc1cc(/C=N/NC(=O)c2cccs2)ccc1O	6.1	35.3	31.0	20.4	-0.9	-3.6	.	.	.	.	.
Cc1ccc(CN2CC(=O)N3[C@@H](CO)[C@H](c4ccc(-c5cccnc5)cc4)[C@@H]3C2)cc1	.	.	0.7	.	.	.	.	.	.	.	.
C[C@H]1CCCCO[C@@H](CN(C)S(=O)(=O)c2ccc(F)cc2)[C@@H](C)CN([C@@H](C)CO)C(=O)c2cc(NS(=O)(=O)c3cn(C)cn3)ccc2O1	.	.	10.2	.	.	.	.	.	.	.	.
Clc1ccsc1-c1ccc2ccccc2n1	81.3*	-176.0	.	87.5*	67.3*	2.1	11.6	77.6*	94.2*	51.1*	29.4
c1ccc(-c2noc(-c3ccc4ccccc4c3)n2)cc1	98.2*	-24.9	.	91.8*	90.1*	12.9	12.1	8.8	1.6	42.6	4.3
COc1ccc(C(=O)/C=C/C(=O)N(Cc2ccccc2)C(C(=O)NC2CCCCC2)c2ccncc2)c(O)c1 (stereo not drawn)	-5.7	3.5	-14.7	-7.8	-10.5	3.3	.	.	.	.	.
O=C(NC1Cc2ccccc2C1)[C@@H]1[C@@H](CO)[C@@H]2Cn3c(ccc(C4=CCCC4)c3=O)[C@H]1N2	.	.	-11.8	.	.	.	.	.	.	.	.
O=C(Nc1ccc(Cl)cc1Cl)c1ccc(-c2ccccc2)cc1	-0.7	19.0	-5.0	-23.2	-3.3	2.0	.	.	.	.	.
C=CCn1c(Br)nc2c1c(=O)n(C)c(=O)n2C	0.0	8.8	-2.3	-10.7	-0.6	2.8	.	.	.	.	.
COc1cccc(Nc2nc(-c3ccc4c(c3)OCCO4)cs2)c1	6.6	-38.0	.	55.0*	29.8	3.9	22.2	31.8	68.6*	7.9	8.3
O=C(Nc1ccccc1F)c1ccc(CSc2ncccn2)cc1	88.1*	5.7	-89.3	86.9*	82.7*	5.3	85.5*	86.5*	96.5*	90.3*	88.2*
SMILES	SENP7 block	SENP8 block-1	LGR2 antag	SENP6 block	SENP8 block-2	HSP90 inh	SENP8 conf	SENP6 confirm	SENP7 confirm	Casp3 select	Luc interf
Cc1cc(C(=O)Nc2cccc3c2O[C@@H](CN(C)C(=O)Nc2cccc4ccccc24)[C@@H](C)CN([C@H](C)CO)C3=O)n(C)n1	.	.	11.0	.	.	.	.	.	.	.	.
C[C@@H]1CN([C@@H](C)CO)C(=O)c2cc(NC(=O)Cc3ccccc3)ccc2O[C@H]1CN(C)Cc1ccc(C(=O)O)cc1	.	.	-12.0	.	.	.	.	.	.	.	.
NC(=O)c1ccccc1N/C=C/C(=O)c1cccs1	75.6*	i	.	91.7*	80.8*	4.1	3.9	89.5*	98.5*	93.5*	87.8*
Cc1c(NC(=O)c2cc(CC(C)C)on2)c(=O)n(-c2ccccc2)n1C	54.6*	23.2	12.2	7.7	11.0	-3.1	-13.1	-5.4	-10.2	2.7	-2.9
CC(=O)Nc1ccc(NC(=O)CSc2nnc(NC(=O)c3ccc(Br)o3)s2)cc1	47.8	-86.2	25.8	86.6*	69.9*	5.2	17.3	13.7	13.8	48.9	1.8
CC1=CC(=C(C#N)c2nc3ccccc3s2)C=C(C)N1CC1CCCO1 (stereo not drawn)	17.8	33.5	-31.5	82.0*	25.6	0.2	-4.4	-5.1	-0.8	8.8	3.6
C[C@@H]1CCCCO[C@@H](CN(C)S(=O)(=O)c2cccs2)[C@H](C)CN([C@@H](C)CO)C(=O)c2cc(NC(=O)Nc3cccc4ccccc34)ccc2O1	.	.	11.0	.	.	.	.	.	.	.	.
CN1CCN(C(=O)C[C@H]2CC[C@@H]3[C@H](COC[C@@H](O)CN3CC3CC3)O2)CC1	.	.	16.4	.	.	.	.	.	.	.	.
COc1ccc(-c2cn(CC[C@H]3CC[C@H](NC(=O)NC(C)C)[C@@H](CO)O3)nn2)cc1	.	.	1.7	.	.	.	.	.	.	.	.
Cc1cc(C)c2sc(NC(=O)C3=COCCO3)nc2c1	62.4*	-27.0	-102.9	66.8*	44.7	5.3	44.1	65.1*	88.8*	56.5*	44.7
COCC(=O)N1[C@H](C#N)[C@H](c2ccccc2-c2cccc(F)c2)[C@H]1CO	.	.	-0.5	.	.	.	.	.	.	.	.
